The first assay relates to THRa homodimer (NR concentration 90 nM). Briefly: PBM binding z-score (relative to random genomic background probes); higher = stronger binding; sequences stand for … in GC…GCGATTGACAGCGTAGAATGAAGG
In outline: (§1)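 Custom Agilent 4×180K protein-binding microarrays carried double-stranded probes. Their 34-nt variable regions held direct-repeat seeds, single-nucleotide variants, half-site ablations and random human genomic background sequences. Arrays were incubated 1 h with ligand-free nuclear receptor dimers in PBS pH 7.4, 2% milk, 0.02% Triton X-100, 1 mM DTT, 0.2 mg/mL BSA and 0.4 mg/ml salmon testes DNA. Antibodies against each partner (one per run) detected binding, and scanned fluorescence was regression-normalized. Binding z-scores use random background probes as reference.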
In the case of CCAGACAAGTGAAAGGTAACTCAGTCTGGTACGC, the PBM binding z-score was -0.287.

Consider AGGATGAGGTTATTAAGATCAGGGAATTGCGGTC, for which the PBM binding z-score worked out at 1.47.

ACTAGTTGGTCAGCTGCGGTCACACACAATTCGG: the PBM binding z-score was 0.969.

In turn, TCAGCCAGGTGAAGGTAACTCAGGTACGCAGTCG came in with a PBM binding z-score of 0.391.

For the sequence TAGCCTAGGTCATTCGGGCCAGTATAGTGTCGGC, the PBM binding z-score worked out at 1.11.

As for ACTATTAGTTGACTTAGGGCAACCAATACGACGC, the PBM binding z-score turned out to be 0.216.

Sequence ACTAGCGGGCCAAGGGTCACTCAAGATTAGTCCG came in with a PBM binding z-score of -0.0687.

The sequence GCAAACAGGTGAAACGCAGGTAACTCAGGGTGGC returned a PBM binding z-score of -0.516.

In turn, CGTCAAAGTTCAACGAAGGTAACGTAAAGCACGC gave a PBM binding z-score of 0.29.

Sequence ATCGAAAGGTCGAGGTAAGTATAGAGAAAGGGAA had a PBM binding z-score of 0.233.

Sequence CGTCCAAGGTCAAAGCTAGGTCAGTGAAAGCATT registered a PBM binding z-score of 2.86.

With ATCTCTAGGCAACCAAGTTCAGTGAATGCCGAAC, the PBM binding z-score was -0.255.

In the case of TCATATAGGTAAACAGGTGAAATTCCGTAAGTTA, the PBM binding z-score turned out to be 0.651.

Sequence TAGCCTAGGTCATTCAGGGGCGAGTATAGAAAGC registered a PBM binding z-score of 0.866.

As to GCAGCTAGGTCAGGTTGGTCAGCTAACGGGTACG, the PBM binding z-score worked out at 0.4.

On to CCTATTTGGTCAGGAGGTCACACACCGGATATGA, for which the PBM binding z-score amounted to 2.66.

In turn, GATACAGGGTCAGATAGAGGCCAGAGTATGGAAA came in with a PBM binding z-score of 0.893.

CCGACTGGGGCAGAAAGGTAACCATACCATCCGG yielded a PBM binding z-score of -0.606.

Another assay deals with VDR homodimer (NR concentration 270 nM). Described as above. In outline:
as §1
Sequence GCTCGGAGGACAAGGTCAGATCTTTGTCCGTAGA gave a PBM binding z-score of 0.872.

With CTACCAAGGTGAGCAAGGTCGTTGATTACTATTC, the PBM binding z-score is 1.42.

For the sequence CGTCCAAGATCAAGGTCAGTGAAAGAGACTCGAA, the PBM binding z-score was 0.979.

In turn, AGAATGAGGTTATTAAGATCAGGGAGTTGCGGTC registered a PBM binding z-score of 1.39.

Sequence ACAGACAGGTGAGGAAGGTAACTCAGGCTATCAT came in with a PBM binding z-score of -0.55.

Consider CGTCCATGGTCAGCAGGTCAGTGAAAGCGACGTG, for which the PBM binding z-score was -0.456.

Sequence TCTTGTAGATCATAGGTTAAGAAAGCCGAAGCCT returned a PBM binding z-score of -0.05.

In the case of CAAACTAGGTCACAAAGGTCAAAGTCCGTGCGTA, the PBM binding z-score was 6.7.

Take CTCGAAAGGTCGTGCTAAGGTGAGTATACCAAAC: the PBM binding z-score was 1.29.

For the sequence TCGAGTAGGTTAACAATGGGGCATTCAGCTTTCT, the PBM binding z-score is -0.182.

As for ACAGACAGGTGATGAAGGTTACTCAGGCTATCAT, the PBM binding z-score came out at 0.291.

For the sequence AGAACGAGGGCACGCTGAGTTGATACCAGAGTAG, the PBM binding z-score amounted to 1.98.

Sequence TAGCCTACGTCATTGGGCCAGTATAGTACGCATC had a PBM binding z-score of -0.718.

On to GCGACTGGGGCATAAGCAGGTTACCATAACTTAA, for which the PBM binding z-score is -0.246.

As for GCTTCTAGGTCAGGTTGGTCAGCTAACGGGTACG, the PBM binding z-score was determined as 0.679.

TGCCAAAGTTCAAAGGTAACGTAAGTATCCACAC came in with a PBM binding z-score of 5.01.

Consider TCTCCGAGGACACGAAAGGTCAGAGCTCGACATC, for which the PBM binding z-score worked out at 1.31.

As to CCGACTGGGGCAGAAAGGTTACCAAACCATCCGG, the PBM binding z-score is -0.377.

The sequence ACAGACAGGTGTTGAAGGTAACTCAGGCTATCAT showed a PBM binding z-score of -0.587.

On to TCGAGTAGGTTAGCGGCATTCAGAATGGCGTCGA, for which the PBM binding z-score is -0.691.

In the case of CCTACTGGGCCATTCACAGGTCATTGATCATATG, the PBM binding z-score came to 1.17.

The sequence AGAATGAGGTTATACGTAAATCAGGGAAGAAAGT had a PBM binding z-score of 0.824.

Sequence CCAGACAAGTGAAAGGTAACTCAGTCTGGTACGC came in with a PBM binding z-score of 0.0715.

Consider AGGATGAGGTTATTAAGATCAGGGAATTGCGGTC, for which the PBM binding z-score came out at 1.97.

ACTAGTTGGTCAGCTGCGGTCACACACAATTCGG had a PBM binding z-score of 0.532.

In turn, TCAGCCAGGTGAAGGTAACTCAGGTACGCAGTCG yielded a PBM binding z-score of -0.347.

Consider TAGCCTAGGTCATTCGGGCCAGTATAGTGTCGGC, for which the PBM binding z-score came out at 1.49.

Turning to ACTATTAGTTGACTTAGGGCAACCAATACGACGC, the PBM binding z-score worked out at 0.251.

The sequence ACTAGCGGGCCAAGGGTCACTCAAGATTAGTCCG registered a PBM binding z-score of 1.07.

The sequence GCAAACAGGTGAAACGCAGGTAACTCAGGGTGGC came in with a PBM binding z-score of -0.658.

CGTCAAAGTTCAACGAAGGTAACGTAAAGCACGC: the PBM binding z-score is 3.33.

ATCGAAAGGTCGAGGTAAGTATAGAGAAAGGGAA yielded a PBM binding z-score of 0.546.

Regarding CGTCCAAGGTCAAAGCTAGGTCAGTGAAAGCATT, the PBM binding z-score stood at 3.7.

On to ATCTCTAGGCAACCAAGTTCAGTGAATGCCGAAC, for which the PBM binding z-score is 2.3.

Sequence TCATATAGGTAAACAGGTGAAATTCCGTAAGTTA gave a PBM binding z-score of 0.614.

Take TAGCCTAGGTCATTCAGGGGCGAGTATAGAAAGC: the PBM binding z-score was determined as 1.68.

As for GCAGCTAGGTCAGGTTGGTCAGCTAACGGGTACG, the PBM binding z-score amounted to 0.351.

In turn, CCTATTTGGTCAGGAGGTCACACACCGGATATGA yielded a PBM binding z-score of 2.61.

GATACAGGGTCAGATAGAGGCCAGAGTATGGAAA returned a PBM binding z-score of 1.42.

Regarding CCGACTGGGGCAGAAAGGTAACCATACCATCCGG, the PBM binding z-score was -0.291.
